The values below come from PubChem BioAssay (EPA / NIEHS).

Active and inactive are the calls of the source. How the source made its calls: active means hit-call score of the fitted dose curve at least 0.9, where 1 is the maximum; inactive means score below 0.9.

The nature of test [1]: CCTE_Padilla_ZF_Score.Living: CCTE's 144 Hour Post-fertilization zebrafish Assay Score for Viability, Padilla Lab (AID 2284410).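 Further: larval death at 6 dpf judged by absent heartbeat or coagulation.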 In a few lines: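 Wild-type zebrafish embryos were exposed singly from 6–8 hpf in sealed wells of Hanks' solution at 26C, then rinsed at 5 dpf. At 6 dpf, blinded assessors scored mortality (no heartbeat or coagulation) by stereomicroscopy, fitted against DMSO.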

Test [2] can be described thus: CCTE_Padilla_ZF_Score.Tail: CCTE's 144 Hour Post-fertilization zebrafish Assay Score for Tail Malformation, Padilla Lab (AID 2284414). In a few lines:
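Wild-type zebrafish embryos, one per well in 200 uL 10% Hanks', dosed at 6-8 hpf, sealed, and kept at 26 C on a 14:10 h light cycle. Chemical was rinsed out at 5 dpf. Blinded brightfield scoring of tail defects followed at 6 dpf.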

Test [3] can be described thus: CCTE_Padilla_ZF_Score.Blood_pooling: CCTE's 144 Hour Post-fertilization zebrafish Assay Score for Blood Pooling, Padilla Lab (AID 2284415). In a few lines:
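Wild-type outbred zebrafish embryos, one per well in 10% Hanks', exposed from 6–8 hpf in sealed plates at 26C on 14:10 h light:dark, rinsed at 5 dpf. Blinded stereomicroscope scoring of blood pooling at 6 dpf; gain-of-signal versus DMSO.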

Test [4] is described as follows: CCTE_Padilla_ZF_Score.Any: CCTE's 144 Hour Post-fertilization zebrafish Assay Score for Any Mortality or Malformation, Padilla Lab (AID 2284416). An outline of the steps: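 Wild-type zebrafish embryos with chorions, one per well in 10% Hanks' from 6–8 hpf, dosed in sealed plates at 26 C, 14:10 h light:dark; rinsed at 5 dpf; blinded scoring at 6 dpf for death or malformation, versus DMSO.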

The test system of a further test is TTR (gene 7276). As to the kind of experiment: CCTE_GLTED_hTTR_0.125uM: CCTE's human Transthyretin (hTTR) Inhibition Assay, with 0.125uM TTR, Great Lakes Toxicology and Ecology Division (GLTED) Lab (AID 2284431).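 Further: hits lower the fluorescence signal relative to DMSO baseline.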 In a few lines: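 Cell-free displacement of ANSA probe from 0.125uM TTR after 2 h incubation with chemical. Fluorescence read at 380 nm excitation/475 nm emission; loss of signal relative to DMSO indicates T4-site displacement.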

Test [5] can be described thus: CCTE_Padilla_ZF_Score.General: CCTE's 144 Hour Post-fertilization zebrafish Assay Score for General Malformation, Padilla Lab (AID 2284411). An outline of the steps:
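Wild-type zebrafish embryos were plated singly at 6-8 hpf in 10% Hanks' and exposed in sealed wells at 26C until rinsed on 5 dpf. At 6 dpf two blinded assessors scored mortality, hatching and malformations by stereomicroscopy; gain-of-signal versus DMSO.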

Turning to `CCO[Si](CCC(F)(F)C(F)(F)C(F)(F)C(F)(F)C(F)(F)C(F)(F)F)(OCC)OCC`, the outcome in test [1], in test [2], in test [3] and in test [4] was inactive.

`C=CC(=O)OCC(F)(F)C(F)(F)C(F)(F)C(F)(F)C(F)(F)C(F)(F)C(F)(F)F`: the compound was called inactive in test [1], in test [2], in test [3] and in test [4].

Consider `NC(=O)C(F)(F)C(F)(F)C(F)(F)C(F)(F)F`, for which the result in test [1], in test [2], in test [3] and in test [4] was inactive.

For the compound `FC(F)(Br)C(F)(F)C(F)(F)C(F)(F)C(F)(F)C(F)(F)Br`, the call in test [1], in test [2], in test [3] and in test [4] was inactive.

In the case of `CCCCC(CC)COP(=O)(O)OCC(CC)CCCC` (centres undefined), in the test with TTR (gene 7276), the AC50 was 5.44 µM (active).

Regarding `OCC(F)(F)C(F)(F)C(F)(F)F`, the outcome in test [1], in test [2], in test [3] and in test [4] was inactive.

Take `CC(Cc1ccc(O)c(O)c1)C(C)Cc1ccc(O)c(O)c1` (centres undefined): the AC50 with TTR (gene 7276) is 0.0909 µM (active).

In the case of `O=C(O)C(F)(F)C(F)(F)C(F)F`, the call in test [1], in test [2], in test [3] and in test [4] was inactive.

For the compound `FC(F)(F)C(F)(F)C(F)(F)C(F)(F)C(F)(F)C(F)(F)C(F)(F)Br`, the compound was classed as inactive in test [1], in test [2], in test [3] and in test [4].

As for `O=S(=O)(OCC(F)F)C(F)(F)F`, the result in test [1], in test [2], in test [3] and in test [4] was inactive.

As for `O=C(O)C(F)(F)C(F)(F)C(F)(F)C(F)(F)C(F)(F)C(F)(F)C(F)(F)C(F)(F)Cl`, the AC50 in test [1] is 35.5 µM (active); in test [4], 10 µM (active). The call in test [2] and in test [3] was inactive.

Consider `O=C(O)C(F)(F)C(F)(F)OC(F)(F)F`, for which the result in test [1], in test [2], in test [3] and in test [4] was inactive.

Consider `CCCCCCCCC(F)(F)C(F)(F)C(F)(F)C(F)(F)C(F)(F)C(F)(F)F`, for which the outcome in test [1], in test [2], in test [3] and in test [4] was inactive.

For the compound `FC(F)(F)C(F)(F)CNCC(F)(F)C(F)(F)F`, the compound was classed as inactive in test [1], in test [2] and in test [3]. Besides, the AC50 in test [4] was 0.00326 µM (active).

On to `O=C(O)C(F)(F)C(F)(F)C(F)(F)F`, for which the call in test [1], in test [2], in test [3] and in test [4] was inactive.

In the case of `c1ccc(B(c2ccccc2)c2ccccc2)cc1`, in the test on TTR (gene 7276), the AC50 was 1.6 µM (active).

`OCCCC(F)(F)C(F)(F)C(F)(F)C(F)(F)C(F)(F)C(F)(F)C(F)(F)F`: the call in test [1], in test [2] and in test [3] was inactive. Moreover, the AC50 in test [4] is 38.7 µM (active).

Take `CC(C)(C)C(=O)CC(=O)C(F)(F)C(F)(F)C(F)(F)F`: the AC50 is 32.8 µM (active) in test [1] and 26.6 µM (active) in test [4]. For the same compound, the compound was classed as inactive in test [2] and in test [3].

For the compound `Oc1ccc(Nc2ccccc2)cc1`, the compound was called inactive in test [5].

`C=CC(F)(F)C(F)(F)C(F)(F)C(F)(F)C(F)(F)C(F)(F)C(F)(F)C(F)(F)F`: the call in test [1], in test [2], in test [3] and in test [4] was inactive.

In the case of `FC(F)(I)C(F)(F)C(F)(F)C(F)(F)I`, the call in test [1] and in test [3] was inactive. Moreover, the results for the AC50 in test [2] and in test [4] were 80.4 µM (active) and 16.9 µM (active), respectively.

As to `Cc1ccc(S(=O)(=O)NCl)cc1`, the AC50 in the test with TTR (gene 7276) is 44.5 µM (active).

For `C=C(C)C(=O)OCC(F)(F)C(F)(F)C(F)(F)C(F)(F)C(F)(F)C(F)(F)C(F)(F)F`, the outcome in test [1], in test [2], in test [3] and in test [4] was inactive.

In the case of `O=C(O)C(F)(OC(F)(F)C(F)(OC(F)(F)C(F)(OC(F)(F)C(F)(F)C(F)(F)F)C(F)(F)F)C(F)(F)F)C(F)(F)F` (centres undefined), the call in test [1], in test [2], in test [3] and in test [4] was inactive.

On to `C=CC(=O)OCC(F)(F)C(F)(F)C(F)(F)C(F)(F)COC(=O)C=C`, for which the AC50 in test [1] is 9.44 µM (active); in test [4], 4.38 µM (active). For the same compound, the call in test [2] and in test [3] was inactive.

For `O=P(O)(O)OCCC(F)(F)C(F)(F)C(F)(F)C(F)(F)C(F)(F)C(F)(F)F`, the outcome in test [1], in test [2], in test [3] and in test [4] was inactive.

As usually defined, the AC50 is the concentration giving half of the maximal activity seen.
